Test results: PubChem BioAssay AID2778 (National Center for Advancing Translational Sciences (NCATS), 2010)
Records with an inconclusive call do not appear. Calls of active or inactive are those of the source. Calls come from the whole dose curve; as a rule, active = well fitted inhibition curve with a large enough effect; inconclusive = small, poorly fitted or top-dose-only effect, or effect the other way; inactive = flat fitted curve, though single readings scatter.

The compounds below were run against Menin (Homo sapiens) (UniProt O00255) (assay: Confirmation of Inhibitors Targeting the Menin-MLL Interaction in MLL Related Leukemias: Confirmation in an HTRF (commercial TR-FRET) Assay using His-tagged menin and biotin-labeled MLL peptide). Conditions: His-menin / biotin-MLL peptide binding; series mostly up to 126 µM; activity change, negative = inhibition: at the top concentration.
Outline: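 Compounds were incubated 1 hr at ambient with a preformed His6-menin (200 nM)/biotinylated MLL-w.t. peptide (80 nM) complex in Tris pH 7.5 buffer; anti-His Eu-cryptate (3.5 nM) and SA-XL665 (10 nM) added, TR-FRET read after 1h.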
% is set by controls: 0 for no effect and ±100 for the full control effect; potency is the fitted concentration of half-maximal effect.

Menin (Homo sapiens), sequence (O00255 whole entry, looked up): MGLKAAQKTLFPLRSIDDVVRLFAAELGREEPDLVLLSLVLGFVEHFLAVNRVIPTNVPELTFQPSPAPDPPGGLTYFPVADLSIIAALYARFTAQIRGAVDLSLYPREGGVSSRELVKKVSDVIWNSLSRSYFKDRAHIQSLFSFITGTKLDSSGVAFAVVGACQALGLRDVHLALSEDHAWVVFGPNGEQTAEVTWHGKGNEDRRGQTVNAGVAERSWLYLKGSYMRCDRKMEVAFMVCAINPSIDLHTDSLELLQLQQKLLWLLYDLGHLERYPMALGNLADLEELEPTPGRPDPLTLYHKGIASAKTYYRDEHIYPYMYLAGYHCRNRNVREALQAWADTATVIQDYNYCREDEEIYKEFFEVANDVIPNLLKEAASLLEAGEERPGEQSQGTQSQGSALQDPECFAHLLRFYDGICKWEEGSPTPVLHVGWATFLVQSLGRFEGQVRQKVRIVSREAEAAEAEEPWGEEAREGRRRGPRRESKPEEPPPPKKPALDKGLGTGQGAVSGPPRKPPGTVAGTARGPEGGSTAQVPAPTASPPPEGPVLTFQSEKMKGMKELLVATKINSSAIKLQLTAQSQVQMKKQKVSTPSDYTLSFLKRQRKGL

Activity change, negative = inhibition, inactive:
C[N+]1(CCNC(=O)/C=N/O)CCCCC1 1.09%, CC(c1ccccc1)c1nnc(NC(=O)Nc2ccccc2F)s1 (stereo not given) -6.18% [at 383 µM], CCOC(=O)CCC(=O)NCc1ccc2c(c1)cc(C)n2C -0.84%, CN(C)/C=C(/C(=O)c1ccc(Cl)cc1)S(=O)(=O)c1ccc(Cl)cc1 1.54% [at 383 µM], O=C(CC(=O)c1ccccc1)Nc1cc(C(F)(F)F)ccc1Cl -2.84%, O=C(C1=C(O)C(=O)N(CCN2CCOCC2)C1c1cccc(Br)c1)c1cccs1 (stereo not given) -7.5% [at 383 µM], O=C(NC(=S)N1CCCc2ccccc21)c1ccc([N+](=O)[O-])cc1 7.79%, CC(=O)O[C@H]1CSC[C@H]1NC(=O)c1ccccc1 5.21%, C=CCN(CC=C)S(=O)(=O)c1ccc(NC(=S)NC(=O)/C=C/c2cccc3ccccc23)cc1 -9.11%, CN1CCN(CC(=O)c2ccccc2F)CC1 7.33%, COc1ccc(-c2cc(-c3ccc(C)cc3)n[nH]2)c(O)c1 -10.7% [at 383 µM], CCc1ccc(CNC(=O)CCS(=O)(=O)Cc2ccccc2F)cc1 3.6%, CCCOc1ccc(C(=O)N2CCN(Cc3ccc4c(c3)OCO4)CC2)cc1 1.23%, CCc1nn(C)c2c(=O)c(=O)c2n(C)[nH]1 7.67%, C=C(C)CNC(=S)Nc1cccc2cnccc12 6.82%, Cn1c(=O)[nH]c(=O)c2c1nc(Br)n2CCSc1nc2ccccc2o1 -2.42% [at 383 µM], NC(=O)[C@@H]1CCCNc2c(I)cc([N+](=O)[O-])cc2C(=O)N[C@@H](CCCN=C(N)N)C(=O)N[C@@H](CCCN=C(N)N)C(=O)N1 -15.7% [at 383 µM], CCC(=O)NC(=S)Nc1ccc(-c2nc3ccc(C)cc3s2)cc1 -21.6%, O=C(CC(Sc1ccc(Br)cc1)C(=O)O)c1ccc(F)cc1 (stereo not given) 3.77% [at 383 µM], O=C(N1CCOCC1)N1CCN(S(=O)(=O)c2ccc(Cl)cc2)CC1 5.87%, O=C1NC(=S)N/C1=C/c1ccc2ccccc2c1 -20.1%, O=C(Cn1nc(-c2ccccc2)ccc1=O)N1CCCCC1 3.9% [at 383 µM], COc1cc(NC(=O)c2cccnc2)c(OC)cc1NC(=O)c1ccc(Br)cc1 -9.27%, O=c1cc(O)c2ccccc2n1Cc1ccccc1F 0.617%, O=C(Nc1cc(Br)ccc1O)c1cc(-c2ccc3c(c2)OCO3)on1 -2.75% [at 383 µM], CCOc1ccc2c(c1)C(NC(C)=O)C(=O)N2CCN1CCOCC1 (stereo not given) -12.1%, Cc1ccc(C(=O)Sc2cccccc2=O)cc1 17.3% [at 383 µM], CC(C)Cc1cc(C(=O)NCCCN2CCOCC2)no1 1.92%, CCn1ncc(C(=O)Nc2cc(C)on2)c1C -3.27%, O=C(CCn1nc(-c2ccccc2)ccc1=O)N1CCN(c2ccccn2)CC1 4.1%, CCCN(CCC)CCCNC(=S)Nc1ccc2nc(N3CCCC3)cc(C)c2c1 13.3%, COCC(=O)Nc1cccc2ccccc12 -1.3%

Potency, active:
COc1ccccc1NS(=O)(=O)c1cc(N2Cc3ccccc3C2=N)ccc1N1CCOCC1 89.1 µM, CN(C)[C@H]1C(=O)C(C(=O)NCN2CCCC2)=C(O)[C@]2(O)C(=O)C3=C(O)c4c(O)cccc4[C@](C)(O)[C@H]3C[C@H]12 70.7 µM, CCOc1cc(CNCCc2ccc(S(N)(=O)=O)cc2)ccc1OCc1ccccc1 251 µM
